This is an account of results in PubChem BioAssay.

Each structure is given as a SMILES string. Records with an inconclusive call do not appear. Activity calls are given as the source filed them. Rule as the data show it, unless noted: active = inhibition above about 30%; inactive = the rest.

A short description of assay [1]: Her2 expression decrease, cell viability multiplex – SKBR3 breast tumor cells, AlphaScreen, ATP viability, primary screen (AID 461;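 active = Her2 level under about 52% in both replicate screens, with viability over 70% of control, limit read from the data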;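 as to Her2 level: lower value means less Her2 protein in the cells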;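 as to viability: percent of carrier control wells set as 100% viability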). The following applies: SKBR3 Her2 protein level, 18-24 h, measured here: SKBR3 viability, ATP luminescence, at 10 µM. A general note: Alpha assays give light when donor and acceptor beads are brought close together.
Assay [2] addresses Receptor tyrosine-protein kinase erbB-2 (Homo sapiens) (UniProt P04626). The assay is described as above. The note with it: 18-24 h, at 10 µM, stronger effect = lower value.
Assay [3] is described as follows: reduced viability of SK-BR-3 breast cancer cells – cell-based, 24 h, human, pilot screen (AID 572;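 active = viability at or below 10% of carrier control in both of two separate runs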;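 also: compound exposure lasted between 18 and 24 h rather than exactly 24 h; 100% = carrier-treated control wells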). The note with it: SK-BR-3 viability, CellTiter-Glo luminescence, at 10 µM, stronger effect = lower value.
A short description of assay [4]: HUVEC growth inhibition – cell-based, human, primary screen (AID 575;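 active = viability at or below 30% in both replicate assays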;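 also: 100% = median of untreated cell wells with 0.1% DMSO on each plate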). The following applies: HUVEC proliferation, CellTiter-Glo luminescence, 72 h; at 10 µM; stronger effect = lower value. A general note: ATP-based viability assays read luminescence as a measure of living cells.
The nature of assay [5]: H69AR cell proliferation blockers – human, duplicate replicates, primary screen (AID 580;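 active = viability at or under a set limit in both replicates, limit being median viability minus 3 SD, cut at about 48% in these data, passing the limit was not always enough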;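 also: 100% = mean luminescence of untreated wells and 0% = no signal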). The note with it: H69AR lung tumor cells viability, ATP luminescence, 72 h; at 10 µM; stronger effect = lower value.
A short description of assay [6]: MRP1 drug-resistance reversers in H69AR cells – cell-based, doxorubicin co-treatment, pilot screen (AID 601;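 active = viability loss from added drug above about 55%, and viability with drug at most 40%, in both replicates, limit read from the data, passing the limit was not always enough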). The following applies: CellTiter-Glo, 72 h, at 10 µM; for differential viability (reversal): stronger effect = higher value.
The nature of assay [7]: yeast transport mutant growth inhibition pilot in 384-well plates, post-Golgi transport modulator project (AID 636; in the data active = inhibition above about 31%). The following applies: absorbance 615 nm, about 18 h, stronger effect = higher value.
Assay [8] is described as follows: growth suppression of yeast trafficking mutant, preliminary HTS, modulators of trafficking downstream of Golgi apparatus project, 1536-format plate, OD 615 nm (AID 637). The following applies: yeast transport mutant growth, absorbance 615 nm, 18 h; stronger effect = higher value.
A short description of assay [9]: S. cerevisiae growth inhibition in permissive medium (OD615), pilot counter-assay for S. cerevisiae lifespan shortening project, permissive growth control (AID 705;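 active = growth inhibition above 25% in both replicates, a cutoff set 3 SD above the mean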). The following applies: OD615, 24 h, at 10 µM, stronger effect = higher value.
The nature of assay [10]: S. cerevisiae growth inhibition in restrictive medium, OD615, pilot screen, restrictive growth control, yeast lifespan reduction project (AID 706;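 active = growth inhibition above a set limit, 3 SD over mean compound inhibition, in both replicates, cut at about 43% in these data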;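 also: modified DeaD lifespan yeast strain shifted to restrictive glucose medium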). The note with it: OD615, 48 h, at 10 µM, stronger effect = higher value.
Assay [11] in a line: doxorubicin toxicity protection in MRP-1 cells – H69AR cells, CellTiter-Glo, duplicate, MRP-1 activator project, pilot screen (AID 807;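 active = viability increase at or above a cutoff of the median across tested compounds plus 3 SD, cut at about 8.5% in these data, passing the limit was not always enough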;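 also: compound pretreatment 18-22 h then 72 h combined with doxorubicin; 0% = doxorubicin alone and 100% = vehicle without doxorubicin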). The note with it: H69AR viability with doxorubicin, CellTiter-Glo luminescence; at 10 µM; stronger effect = higher value.
A short description of assay [12]: viability of HCT116 without oncogenic beta-catenin – human colon tumor cells, pilot screen (AID 823;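 active = cell viability at or below a set limit in both duplicate runs, the limit being the all-compound median minus 4 SD, cut at about 23% in these data, passing the limit was not always enough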;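 also: 0% = wells killed by 20 µM Hyamine and 100% = untreated DMSO cell wells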). The following applies: HCT116 beta-catenin knockout viability, CellTiter-Glo, 60 h; at 10 µM; stronger effect = lower value.
Assay [13] is described as follows: viability of PTEN-null HCT116 cells – cell-based, HCT116 clonal line, CellTiter-Glo, pilot screen (AID 824;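 active = viability at or below 27.92% in each of two runs, the all-compound median minus 4 SD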;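 also: 0% = 20 µM Hyamine control and 100% = vehicle cell control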). The note with it: HCT116 PTEN-deleted viability, 60 h, at 10 µM, stronger effect = lower value.
The nature of assay [14]: RAM pathway blockade in budding yeast – dse1pr::URA3 reporter, 5-FOA selection, pilot screen (AID 869;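 active = inhibition over a set limit, the all-compound mean plus 3 SD, in both replicate runs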;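 also: 0% = DMSO wells with no growth and 100% = 10 µM 1-NA-PP1 with full growth; RAM network block rescues cells from 5-FOA so hits raise OD615 growth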). The note with it: S. cerevisiae dse1pr::URA3 5-FOA growth, OD615, 2 d; at 10 µM; stronger effect = higher value; strain carries analog-sensitive mutant Cbk1 kinase.
Assay [15] is described as follows: RAM signaling pathway blockade in yeast – S. cerevisiae, Pdr1DBD-CYC8 efflux-inhibited sensitized strain, primary screen (AID 1298;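 active = RAM network inhibition above 8.4% in each of two replicates, 3 SD over the compound average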;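 also: 0% = DMSO untreated cells without growth and 100% = 10 µM 1-NA-PP1 full growth; higher means more yeast growth rescued from 5-FOA killing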). The note with it: S. cerevisiae cbk1-as DSE1-URA3 strain, 5-FOA growth OD615, 2 d; at 50 µM; stronger effect = higher value.
[16] abbreviates: H69AR cells + 2 uM doxorubicin, measured here: viability with 2 uM doxorubicin, stronger effect = lower value.
[17] abbreviates: H69AR cells, compound alone cytotoxicity.

Receptor tyrosine-protein kinase erbB-2 (Homo sapiens), sequence (P04626 whole entry, looked up): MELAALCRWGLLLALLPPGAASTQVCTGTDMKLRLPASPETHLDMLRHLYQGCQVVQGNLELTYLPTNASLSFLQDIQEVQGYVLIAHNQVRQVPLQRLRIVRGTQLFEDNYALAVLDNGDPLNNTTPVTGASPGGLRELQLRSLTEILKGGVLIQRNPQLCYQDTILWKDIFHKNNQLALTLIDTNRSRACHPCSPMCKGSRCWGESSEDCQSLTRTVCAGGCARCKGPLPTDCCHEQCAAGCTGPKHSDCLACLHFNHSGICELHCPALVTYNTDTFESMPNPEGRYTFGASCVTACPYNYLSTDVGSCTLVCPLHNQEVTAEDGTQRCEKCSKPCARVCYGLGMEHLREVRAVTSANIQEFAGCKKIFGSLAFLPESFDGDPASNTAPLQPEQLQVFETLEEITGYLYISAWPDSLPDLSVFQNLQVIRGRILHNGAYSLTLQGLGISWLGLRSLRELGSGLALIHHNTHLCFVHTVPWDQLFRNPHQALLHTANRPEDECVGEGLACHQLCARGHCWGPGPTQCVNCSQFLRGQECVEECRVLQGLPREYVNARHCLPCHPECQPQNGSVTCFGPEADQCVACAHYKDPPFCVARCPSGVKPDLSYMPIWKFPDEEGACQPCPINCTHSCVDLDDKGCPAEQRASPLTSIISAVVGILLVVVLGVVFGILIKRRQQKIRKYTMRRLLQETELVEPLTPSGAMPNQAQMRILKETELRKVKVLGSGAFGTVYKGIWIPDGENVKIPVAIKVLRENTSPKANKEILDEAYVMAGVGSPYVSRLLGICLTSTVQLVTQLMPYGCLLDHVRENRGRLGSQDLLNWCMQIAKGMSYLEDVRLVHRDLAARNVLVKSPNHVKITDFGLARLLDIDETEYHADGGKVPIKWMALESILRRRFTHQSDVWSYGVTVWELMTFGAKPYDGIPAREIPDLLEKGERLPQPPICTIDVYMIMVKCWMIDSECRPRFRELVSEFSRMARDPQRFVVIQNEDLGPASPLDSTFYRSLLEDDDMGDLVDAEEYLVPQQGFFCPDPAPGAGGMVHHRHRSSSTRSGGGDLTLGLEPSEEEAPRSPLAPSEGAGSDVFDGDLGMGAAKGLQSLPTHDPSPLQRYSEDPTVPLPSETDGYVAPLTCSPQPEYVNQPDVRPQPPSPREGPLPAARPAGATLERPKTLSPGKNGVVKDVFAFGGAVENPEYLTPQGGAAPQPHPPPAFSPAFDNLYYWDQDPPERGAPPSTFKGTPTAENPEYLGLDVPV

For the compound `Fc1ccc(-c2nnc3ccc(N4CCCC4)nn23)cc1`, the viability (as a rule, a read-out of living cells in per cent, often relative to untreated cells) in [1] is 80%; in [3], 80% (inactive); in assay [4] it was 64.2% (inactive); in [5], 94.5% (inactive); in [6] (setting [16]), 77.7%; in assay [6] (setting [17]), 94.5%. Moreover, the viability in assay [12] is 102% (inactive); in assay [13], 86.3% (inactive). In addition, the Her2 level in assay [2] was 90.5% (inactive). For the same compound, the differential viability (reversal) in assay [6] (H69AR cells + 2 uM doxorubicin) is 16.8% (inactive). Also, the inhibition (usually the change of the read-out against control, counted positive when it falls) in [7] is -0.27% (inactive); in assay [8], 8.52% (inactive); in [14], 0.685% (inactive). For the same compound, the values for the growth inhibition in [9] and in [10] were 11.7% (inactive) and 32.5% (inactive), respectively. Moreover, the viability increase in assay [11] was -5.62% (inactive). Besides, the RAM network inhibition in assay [15] was 5.61% (inactive).
For the compound `O=C(Cn1ncc2c1-c1ccccc1OC2)N1CCN(c2ccccn2)CC1`, the viability in assay [1] was 91.5%; in [3] it was 91.5% (inactive); in assay [4], 101% (inactive); in assay [5], 89.7% (inactive); in [6] (setting [16]), 85.5%; in assay [6] (setting [17]), 89.7%. For the same compound, the viability in assay [12] was 99.9% (inactive); in assay [13] it was 92.7% (inactive). For the same compound, the Her2 level in assay [2] is 108% (inactive). Further, the differential viability (reversal) in assay [6] (H69AR cells + 2 uM doxorubicin) is 4.26% (inactive). The inhibition is -2.05% (inactive) in [7], 0.67% (inactive) in assay [8] and 0.525% (inactive) in assay [14]. In addition, the growth inhibition is -9.33% (inactive) in [9] and -14.6% (inactive) in assay [10]. Also, the viability increase in assay [11] is -1.13% (inactive). The RAM network inhibition in assay [15] was 3.36% (inactive).
As to `COc1ccc(C2CC(c3cccs3)n3nc(N)nc3N2)cc1` (stereo not drawn), the viability is 113% in assay [1]; 113% (inactive) in assay [3]; 89.3% (inactive) in assay [4]; 91.4% (inactive) in [5]; 83.4% in [6] (setting [16]); 91.4% in [6] (setting [17]). For the same compound, the values for the viability in assay [12] and in assay [13] were 94.2% (inactive) and 82.2% (inactive), respectively. Also, the Her2 level in [2] was 102% (inactive). Besides, the differential viability (reversal) in assay [6] (H69AR cells + 2 uM doxorubicin) was 7.99% (inactive). In addition, the inhibition was -2.4% (inactive) in assay [7], -6.39% (inactive) in assay [8] and 0.275% (inactive) in assay [14]. Besides, the growth inhibition is 2.05% (inactive) in [9] and 17% (inactive) in [10]. Also, in [11], the viability increase was -1.71% (inactive). Further, in assay [15], the RAM network inhibition is 8.26% (inactive).
`Cc1ccc(S(=O)(=O)Cc2ccc(C(=O)N3CCN(Cc4ccccc4)CC3)o2)cc1`: the viability is 86.5% in assay [1]; 86.5% (inactive) in assay [3]; 106% (inactive) in assay [4]; 85.8% (inactive) in [5]; 94.6% in [6] (setting [16]); 85.8% in assay [6] (setting [17]). Further, the viability in [12] is 97.3% (inactive); in assay [13], 94.9% (inactive). The Her2 level in assay [2] is 80.5% (inactive). The differential viability (reversal) in assay [6] (H69AR cells + 2 uM doxorubicin) is -8.85% (inactive). Also, the inhibition was -0.9% (inactive) in assay [7], 3.5% (inactive) in assay [8] and 1.59% (inactive) in [14]. Moreover, the values for the growth inhibition in assay [9] and in assay [10] were 0.06% (inactive) and -3.51% (inactive), respectively. The viability increase in [11] is -1.59% (inactive). For the same compound, the RAM network inhibition in assay [15] was 6.48% (inactive).
For the compound `CCC1CCCCN1CCCNC(=O)CC1Oc2ccc(C)cc2NC1=O` (stereo not drawn), the viability in assay [1] was 110%; in [3], 110% (inactive); in assay [4], 74.3% (inactive); in assay [5] it was 89.1% (inactive); in assay [6] (setting [16]) it was 92.9%; in assay [6] (setting [17]), 89.1%. The viability in assay [12] is 95% (inactive); in assay [13], 91.1% (inactive). The Her2 level in [2] was 97.5% (inactive). In addition, in assay [6] (H69AR cells + 2 uM doxorubicin), the differential viability (reversal) is -3.82% (inactive). In addition, the inhibition is -2.27% (inactive) in assay [7], -0.49% (inactive) in [8] and 1.57% (inactive) in assay [14]. Besides, the growth inhibition in assay [9] was 2.28% (inactive); in [10] it was 0.165% (inactive). Moreover, the viability increase in assay [11] was -3.12% (inactive). In addition, in [15], the RAM network inhibition was 2.53% (inactive).
`CC(=O)NC(CCS(C)(=O)=O)C(=O)Nc1cccc(C)c1` (stereo not drawn): the viability in [1] was 88.5%; in assay [3] it was 88.5% (inactive); in [4], 89.3% (inactive); in assay [5] it was 94.1% (inactive); in assay [6] (setting [16]) it was 92.7%; in [6] (setting [17]) it was 94.1%. Further, the figures for the viability in [12] and in [13] were 103% (inactive) and 100% (inactive), respectively. Further, the Her2 level in assay [2] is 121% (inactive). In addition, the differential viability (reversal) in assay [6] (H69AR cells + 2 uM doxorubicin) was 1.42% (inactive). The figures for the inhibition in [7], in [8] and in [14] were 1.87% (inactive), 1.83% (inactive) and 1.04% (inactive), respectively. The growth inhibition in assay [9] was -12.4% (inactive); in assay [10], -11.9% (inactive). In addition, the viability increase in [11] is 0.75% (inactive). The RAM network inhibition in assay [15] is 2.51% (inactive).
`Oc1ccc(-c2n[nH]c(=S)n2Cc2ccccc2)cc1`: the viability in assay [1] is 90.5%; in [3], 90.5% (inactive); in [4] it was 112% (inactive); in [5] it was 105% (inactive); in assay [6] (setting [16]), 102%; in [6] (setting [17]) it was 105%. Besides, the viability in [12] is 101% (inactive); in assay [13] it was 91.2% (inactive). In addition, the Her2 level in [2] was 120% (inactive). Also, the differential viability (reversal) in assay [6] (H69AR cells + 2 uM doxorubicin) was 2.54% (inactive). The inhibition in [7] was 5.45% (inactive); in [8] it was -2.83% (inactive); in assay [14], 0.655% (inactive). Further, the growth inhibition in [9] is 5.8% (inactive); in assay [10], -5.84% (inactive). For the same compound, in assay [11], the viability increase was -1.84% (inactive). Besides, the RAM network inhibition in [15] is -0.9% (inactive).
As for `COc1ccc(-n2c(Cc3cccn3C)nnc2SCC(=O)Nc2ccc(Cl)cc2)cc1`, the viability was 99% in [1]; 99% (inactive) in assay [3]; 46.6% (inactive) in assay [4]; 70.7% (inactive) in [5]; 79% in assay [6] (setting [16]); 70.7% in [6] (setting [17]). Besides, the viability in assay [12] was 47.6% (inactive); in assay [13] it was 51.3% (inactive). For the same compound, in [2], the Her2 level was 58% (inactive). Moreover, the differential viability (reversal) in assay [6] (H69AR cells + 2 uM doxorubicin) is -8.34% (inactive). Also, the figures for the inhibition in [7], in [8] and in [14] were -0.38% (inactive), 2% (inactive) and -0.125% (inactive), respectively. Moreover, the growth inhibition is 4.53% (inactive) in [9] and 8.94% (inactive) in [10]. The viability increase in assay [11] is -6.37% (inactive). Moreover, the RAM network inhibition in assay [15] is 5.81% (inactive).
For the compound `COc1ccc(OC)c(C2=NOC(C(=O)Nc3cc(C)nn3-c3ccccc3)C2)c1` (stereo not drawn), the viability in assay [1] is 86.5%; in [3], 86.5% (inactive); in assay [4] it was 114% (inactive); in assay [5], 95.2% (inactive); in assay [6] (setting [16]) it was 85.5%; in assay [6] (setting [17]), 95.2%. The viability in [12] was 94.2% (inactive); in [13], 94.9% (inactive). In addition, the Her2 level in assay [2] was 106% (inactive). In [6] (H69AR cells + 2 uM doxorubicin), the differential viability (reversal) was 9.74% (inactive). The inhibition in [7] was -2.56% (inactive); in assay [8] it was -0.33% (inactive); in [14], 1.83% (inactive). For the same compound, the growth inhibition in assay [9] was -7.35% (inactive); in assay [10], -4.62% (inactive). In [11], the viability increase is 0.16% (inactive). Also, in [15], the RAM network inhibition is 7.22% (inactive).
